EWS-Fli block: blocks EWS/Fli oncoprotein-driven transcription | A673 NR0B1-luciferase reporter, viability-normalised | inhibition, % at 12.6 µM | 350,000 compounds, 0.67% hits | AID 651661;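 active means mean inhibition of at least 50% after viability correction, with every replicate also passing that limit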;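 further: firefly luciferase signal divided by Alamar Blue viability fluorescence both relative to DMSO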
LGR2 antag: Drosophila LGR2 receptor signaling inhibition | HEK293 LGR2, CRE-luciferase, bursicon-stimulated, 4 h | inhibition, % at 9.99 µM | 380,000 compounds, 0.35% hits | AID 720647;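 active means drop in luminescence signal, shown as inhibition above about 50% in the replicate tests, limit read from the data, passing the limit was not always enough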;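 further: agonist challenge used bursicon conditioned medium at about half maximal strength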
EBV LMP1 NFkB: Epstein-Barr LMP1 NF-kappaB reporter inhibition; 350,000 compounds, 0.69% hits; inhibition, % at 12.5 µM; AID 504558; LMP1-induced NF-kappaB luciferase reporter cells, luminescence; in the data active means inhibition above about 41%;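 further: 0% = neutral control wells and 100% = reference inhibitor control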
TWEAK-Fn14 inh: blocks TWEAK-Fn14 interaction in a reporter cell assay; TWEAK-stimulated Fn14 reporter cells, luciferase luminescence, 8 h; inhibition, % at 10 µM; 360,000 compounds, 2% hits; AID 1159606; in the data active means inhibition above about 50%
TROY NFkB inh: TROY signaling inhibition | inhibition, % at 10 µM | Q293 LMP1-TROYcd NF-kB luciferase reporter, 4 h | 360,000 compounds, 0.98% hits;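 active means compounds whose plate-normalised and pattern-corrected inhibition of the luciferase reporter signal at the single screening dose is 50% or more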
Active calls of the source: *; x = no result shown; ! = not active in a repeat. Most compounds without a hit are left out; they make up all but 2.6% or so of the library.

SMILES	EWS-Fli block	LGR2 antag	EBV LMP1 NFkB	TWEAK-Fn14 inh	TROY NFkB inh
Cc1noc(C)c1S(=O)(=O)Nc1ccc2c(c1)CC(=O)N([C@H](C)CO)C[C@H](C)[C@@H](CN(C)Cc1ccc(C(=O)O)cc1)O2	-4	6	x	x	x
Cc1onc(-c2ccccc2Cl)c1C(=O)Nc1ccccc1	x	10	0	23	5
COC(=O)c1ccc(COc2ccccc2/C=C(\C#N)C(=O)Nc2c(C)cccc2C)cc1	4	27	3	61*	32
CCOc1ccc(S(=O)(=O)N(C)c2ccc(OCC(=O)Nc3nc4ccccc4s3)cc2)cc1	x	-9	20	74*	34
Cc1cccc(-c2ccc([C@H]3[C@@H](CO)N4CCCCN(S(=O)(=O)c5cccs5)C[C@H]34)cc2)c1	15	6	x	x	x
Cc1nc2c(-c3ccc(Cl)cc3)c(C)[nH]n2c(=O)c1Cc1ccccc1	14	16	43*	40	32
Oc1ccccc1N=Nc1nc(-c2ccccc2)c(-c2ccccc2)[nH]1	x	42	84*	33	21
O=C1Nc2ccc(Br)cc2/C1=C/C(=O)c1ccccc1	32	11	-1	55*	11
N#CCc1ccc(NC(=O)/C=C/c2ccc([N+](=O)[O-])o2)cc1	x	x	30	61*	-18
CCC(=O)N(C)C[C@H]1Oc2ncc(-c3cccc(OC)c3)cc2C(=O)N([C@H](C)CO)C[C@H]1C	2	-24	x	x	x
Cc1ccc(S(=O)(=O)N(C)C[C@@H]2OCCCC[C@@H](C)Oc3ccc(NC(=O)Nc4ccc(F)cc4)cc3C(=O)N([C@H](C)CO)C[C@@H]2C)cc1	-2	x	x	x	x
CC(=O)Nc1ccc(-c2ccnc3c2CC(C(=O)NCc2ccco2)O3)cc1 (stereo not drawn)	62*	-10	x	-8	28
O=C1CCC(=O)N1CC1CC2CCC1C2 (stereo not drawn)	63*	12	0	-5	-2
O=C(/C=C/c1ccco1)Nc1ccc(Oc2ccc(Cl)cc2)cc1	x	x	-2	51*	6
Cc1ccc(S(=O)(=O)Nc2cccc3c2O[C@@H](CN(C)C(=O)Nc2cccc4ccccc24)[C@@H](C)CN([C@@H](C)CO)C3=O)cc1	-37	12	x	x	x
C[C@H]1CN([C@@H](C)CO)C(=O)c2ccccc2-c2ccccc2CO[C@H]1CN(C)C(=O)Oc1ccccc1	0	-14	x	x	x
CC1(C)c2ccccc2N2CC(=O)N[C@@]21/C=C/C=C/c1ccccc1	15	4	-4	20	9
COc1ccc(NC(=O)N(C)C[C@H]2OCc3ccccc3-c3c(n(C)c4ccccc34)C(=O)N([C@@H](C)CO)C[C@@H]2C)c(OC)c1	5	1	x	x	x
CN(C)Cc1c(C(C)(C)O)[nH]c2ccc(C(F)(F)F)cc12	1	-12	4	-15	-4
Cc1ccc(CCNC(=O)C2CC(c3cc(C(F)(F)F)cc(C(F)(F)F)c3)=NO2)cc1 (stereo not drawn)	-2	4	-7	-6	-6
Cc1cc(C(=O)N/N=C/c2cc([N+](=O)[O-])ccc2O)c2ccccc2n1	x	15	9	10	21
CNC[C@H]1Oc2ccc(NC(=O)Nc3ccc(F)cc3)cc2CC(=O)N([C@H](C)CO)C[C@@H]1C	-6	8	x	x	x
O=C(C[n+]1cc(Br)cc2ccccc21)c1ccc(Br)cc1	32	6	-16	4	-3
Nc1nc(Nc2ccccc2)sc1C(=O)c1ccccc1	-125	71*	-59	62*	20
COC(=O)c1sccc1N/N=C/c1cccc(OC)c1O	32	77*	11	63*	43
SMILES	EWS-Fli block	LGR2 antag	EBV LMP1 NFkB	TWEAK-Fn14 inh	TROY NFkB inh
Cc1ccc[n+](CC(=O)c2ccc(-c3ccccc3)cc2)c1	x	5	-2	-6	-6
CC(C)NC(=O)Nc1ccc2c(c1)C(=O)N(C)[C@@H]1CC[C@H](CC(=O)NC3CCCCC3)O[C@@H]1CO2	-5	9	x	x	x
O=C(c1cc(-c2cccc(Cl)c2)on1)N1CCOCC1	-91	-51	-27	-5	-63
COc1ccc(OC)c(C(=O)/C=C/c2ccccc2C(F)(F)F)c1	x	x	1	59*	7
O=C(CCl)N=c1sccn1Cc1ccc(Cl)cc1Cl	21	x	-9	55*	21
CO[C@H]1CN(C)C(=O)c2ccc(NC(=O)C3CCCCC3)cc2OC[C@H](C)N(Cc2nccs2)C[C@H]1C	-2	16	x	x	x
Cc1onc(-c2ccccc2)c1C(=O)Nc1cc(C(F)(F)F)ccc1N1CCOCC1	x	x	69*	-7	-17
Cc1cc(C)nc(NC(=S)NC(=O)c2ccccc2F)n1	-33	-39	x	-11	-33
C=C(C)COc1ccc(-c2[nH]ncc2-c2ccc(OC)cc2)c(O)c1	0	1	13	55*	42
C[C@@H]1CN([C@H](C)CO)S(=O)(=O)c2ccc(C#Cc3ccccc3)cc2O[C@H]1CN(C)C(=O)CN(C)C	13	15	x	x	x
Cc1ccc(C(=O)Nc2cccc3ccccc23)cc1	-61	-9	-24	-22	-29
COC(=O)[C@@H]1[C@@H](CO)[C@@H]2Cn3c(ccc(C4=CCCC4)c3=O)[C@@H]2N1Cc1ccccn1	-4	8	x	x	x
O=C(COc1ccc(C(=O)c2ccc(F)cc2)cc1)NCc1ccc(F)cc1	57*	20	4	27	9
Cc1ccc(Cl)cc1NC(=O)c1cc2ccccc2cc1O	12	5	37	47	52*
Cc1c(/C=N/Nc2nc3ccccc3[nH]2)c2ccccc2n1C	-1	-1	-28	94*	55*
C/C(=N\NC(=O)c1ccccc1O)c1cccs1	28	52*	34	73*	-20
COc1cc(SC)ccc1C(=O)Nc1ccon1	x	x	8	-7	-43
N#C/C(=C\c1cccc([N+](=O)[O-])c1)c1nnc2n1CCCCC2	x	20	7	91*	82*
CCCCC(=O)NC(c1ccc(N(C)C)cc1)c1ccc2cccnc2c1O (stereo not drawn)	42	12	34	9	6
COC(=O)C1=C(C(=O)OC)[C@@H]2N(Cc3ccccc3)c3ccccc3[C@@]23C[C@@H](C(=O)OC)N(C(=O)c2ccc(Br)cc2)C3=N1	x	x	1	54*	10
COc1ccc2c(c1)/C(=C\c1cccc(/C=C3/C(=O)Nc4ccc(OC)cc43)n1)C(=O)N2	67*	74*	89*	100*	31
Cc1ccccc1Nc1nc(N)nc(CCl)n1	61*	x	1	11	7
C[C@@H]1CN([C@H](C)CO)C(=O)c2cc(C#CC3CC3)cnc2O[C@H]1CN(C)Cc1ccncc1	3	-9	x	x	x
CCCOC(=O)c1ccc(Oc2cn[nH]c2-c2ccc(O)cc2O)cc1	1	7	-4	-2	50*
O=C(C[C@@H]1C[C@@H]2c3cc(NS(=O)(=O)c4ccc(F)cc4)ccc3O[C@@H]2[C@@H](CO)O1)NCc1cccnc1	-4	-9	x	x	x
COc1ccc(CC(=O)Nc2cccc(S(=O)(=O)N3CCCCCC3)c2)cc1OC	x	7	20	53*	35
O=C(C[C@H]1CC[C@@H]2NC[C@@H](O)COC[C@H]2O1)NCc1ccc(Oc2ccccc2)cc1	7	-4	x	x	x

Screening results as filed in PubChem.
